Laboratory results reported in the supplement of paper PMC4840960.
Structures can show the parent of a compound that is named as a salt.

Legend:
[1] = test system: E18 rat cortical neuron-glia co-culture; assay: fiber score / MBP score (myelination specific beyond OL differentiation) (ratio); higher = more myelination-specific MBP alignment; conditions: treatment time: 8 days (DIV5-DIV13)
Summary of the method: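 Fiber score divided by MBP score is the read-out; fiber score is continuous MBP fiber length per Olig2+ nucleus, and MBP score is thresholded MBP area × intensity per Olig2+ nucleus. Primary E18 rat cortical co-cultures were dissociated with papain and seeded at 20,000 cells/well on poly-d-lysine/laminin 96-well plates. Library compounds at 1 or 5 µM were given in myelination medium from DIV5 to DIV13, after which cells were fixed in 4 % paraformaldehyde, immunostained for MBP and Olig2 with DAPI, and imaged in four 10X fields per well in duplicate wells.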

[2] = test system: E18 rat cortical neuron-glia co-culture; assay: myelination (MBP fiber length per Olig2+ nucleus), % of 1 µM DAPT response (DMSO = 0) (% of DAPT); higher = more myelination, active = 50 or more; conditions: treatment time: 8 days (DIV5-DIV13)
Summary of the method: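 Four 10X fields in each of duplicate wells were analysed after cultures were fixed in 4 % paraformaldehyde and immunostained for MBP and Olig2, with DAPI as the nuclear counterstain. The cultures were papain-dissociated primary E18 rat cortical co-cultures at 20,000 cells/well on poly-d-lysine/laminin 96-well plates, dosed with library compounds at 1 or 5 µM in myelination medium from DIV5 to DIV13. The myelination readout was continuous straight MBP fiber length per Olig2+ nucleus, with 0.1 % DMSO set to 0 and a 1 µM positive control set to 100.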

| SMILES | fiber score / MBP score ([1]; 1 µM) | fiber score / MBP score ([1]; 5 µM) | myelination ([2]; 1 µM) | myelination ([2]; 5 µM) |
| --- | --- | --- | --- | --- |
| COc1ccnc(C[S+]([O-])c2nc3cc(OC(F)F)ccc3[nH]2)c1OC (configuration not stated) [Pantoprazole] | 0.86 | 0.933 | -9.58 (inactive) | 1.97 (inactive) |
| Clc1cccc(Cl)c1NC1=NCCN1 [Clonidine hydrochloride] | 0.735 | 0.879 | -10.4 (inactive) | -5.88 (inactive) |
| COc1c2occc2cc2ccc(=O)oc12 [Methoxsalen] | 0.488 | 0.29 | -11.8 (inactive) | -16.1 (inactive) |
| CN(C)[C@@H]1C(O)=C(C(N)=O)C(=O)[C@@]2(O)C(O)=C3C(=O)c4c(O)cccc4[C@@](C)(O)[C@H]3[C@H](O)[C@@H]12 [Oxytetracycline] | 0.993 | 0.668 | -5.3 (inactive) | -10.5 (inactive) |
| CC(C)(C(=O)O)c1ccc(C(O)CCCN2CCC(C(O)(c3ccccc3)c3ccccc3)CC2)cc1 (configuration not stated) [Fexofenadine] | 0.774 | 0.82 | 0.24 (inactive) | 0.141 (inactive) |
| N[C@@H](C(=O)N[C@@H]1C(=O)N2C(C(=O)O)=C(CSc3c[nH]nn3)CS[C@H]12)c1ccc(O)cc1 [Cefatrizine] | 0.846 | 0.832 | -4.14 (inactive) | -4.37 (inactive) |
| CC1=C(/C=C/C(C)=C/C=C/C(C)=C/C(=O)O)C(C)(C)CCC1 [Retinoic Acid] | 0.93 | 0.533 | -3.28 (inactive) | -10.5 (inactive) |
| CC(=O)O[C@H]1C[C@@H]2CC[C@@H]3[C@H](CC[C@@]4(C)[C@H]3C[C@H]([N+]3(C)CCCCC3)[C@@H]4OC(C)=O)[C@@]2(C)C[C@@H]1N1CCCCC1 [Vecuronium Bromide] | 0.647 | 0.791 | -15.8 (inactive) | -9.35 (inactive) |
